# Test results taken from PubChem BioAssay.
# Molecular target: Fibroblast growth factor 10 (Homo sapiens) (UniProt O15520)
# Experiment: compounds binding fibroblast growth factor 10 – biochemical, small-molecule microarray, 635 nm fluorescence, primary screen (AID 1102)
# Conditions: FGF10 binding, fluorescence 635 nm, higher = more signal
# Sequence of Fibroblast growth factor 10 (Homo sapiens) (O15520 whole entry, looked up): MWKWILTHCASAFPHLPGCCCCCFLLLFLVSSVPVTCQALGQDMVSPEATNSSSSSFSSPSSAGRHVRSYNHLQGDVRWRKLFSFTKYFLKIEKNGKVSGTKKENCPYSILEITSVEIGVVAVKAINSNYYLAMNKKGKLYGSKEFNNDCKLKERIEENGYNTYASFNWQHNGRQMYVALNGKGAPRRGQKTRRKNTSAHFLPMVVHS
row,SMILES,composite z-score
1,O=C1C2C=CC(C(O)Cc3ccccc3)N(Nc3ccc([N+](=O)[O-])cc3)C2C(=O)N1c1ccccc1 (stereo unspecified),0.653
2,CC(C)C[C@@H]1NC(=O)[C@H](CC(C)C)NC(=O)[C@@]23C(=O)N[C@@H](Cc4ccccc4)C2[C@H](C)[C@@]2(C)O[C@H]2C3/C=C/CC/C=C/CNC1=O (stereo partly specified),0.707
3,COC(=O)[C@@]1(Cc2ccccc2CN=[N+]=[N-])N=C(c2ccc(OCCCO)cc2)O[C@H]1c1ccccc1N=[N+]=[N-],0.752
4,CCOC(=O)C[C@H]1[C@H](OC(=O)Cc2ccc3c(c2)OCO3)[C@@H](NC(=O)c2ccc3ccccc3c2)c2cc(OCCCO)ccc2N1C(=O)Cc1ccc(OC)cc1,0.491
5,C[N+](C)(C)CCCCNC(=O)[C@H]1C[C@H]2C(=O)NCC(=O)N2[C@H]1c1cccc(OCCO)c1,1.45
6,C=C(/C(=C/C[C@@H](OC(=O)c1ccncc1)c1ccc(CO)o1)c1cnc2ccccc2c1)C(C)C,1.06
7,CCCNC(=O)[C@@]1(Sc2ccc(C)cc2)CC(=O)N(Cc2ccccc2Cl)[C@@H]1c1ccc(CO)cc1,0.719
8,COC(=O)Cn1c(C(=O)N2CCCC2)cc2c1C[C@H]1CN(C(=O)c3ccccc3)[C@@](Cc3ccccc3)(C(=O)OC)[C@@H]21,0.0175
9,NC(=O)NCC#Cc1ccc2c(c1)[C@]1(C(=O)N2)[C@H](C(=O)N2CCCCCCC2)[C@H]2C(=O)O[C@H](c3ccccc3)[C@H](c3ccccc3)N2[C@@H]1c1ccccc1OCCO,1.39
10,Cc1ccc(S[C@]2(C(=O)NCCCN(C)C)CC(=O)N(C3CCCCC3)[C@@H]2c2ccc(CO)cc2I)cc1,-0.582
11,CCN1C(C)=C(C(=O)OC)[C@@H](c2ccccc2)N2C(=O)[C@@]3(C(=O)OC)O[C@@]12[C@@H]1C(=O)N(C)C(=O)[C@@H]13,1.25
12,CO[C@H]1COC(=O)[C@H](C)NC(=O)CC=C[C@@H](C)[C@H](NS(=O)(=O)c2ccc(C)cc2)COC(=O)CC=C[C@@H]1C,0.27
13,Cc1ccc(S(=O)(=O)N[C@H]2COC(=O)CC=C[C@H](C)COC(=O)N[C@@H](C)C(=O)CC=C[C@@H]2C)cc1,0.588
14,CN1C2C=C(c3ccc(CO)cc3)C(C3C(=O)N(C(N)=O)C(=O)C32)C1c1cccs1 (stereo unspecified),0.25
15,CCCC=C(CCC)[C@@H](NS(=O)(=O)c1ccc(C(F)(F)F)cc1)c1ccc(-c2ccccc2)cc1,1.13
16,CO[C@H]1COC(=O)[C@@H](C)NC(=O)CC=C[C@@H](C)[C@H](OC)COC(=O)CC=C[C@@H]1C,0.518
17,C=CCC(OC(C)=O)[C@@H]1[C@@H](N(Cc2cc3ccccc3o2)C(=O)Cc2ccc(F)cc2)c2cc(OCCCO)ccc2N1C(=O)c1ccc(-c2ccccc2)cc1 (stereo partly specified),-0.251
18,Cc1ccc(N2C(=O)c3ccccc3[C@@H](C(=O)NCc3ccccc3)[C@@H]2c2ccc(CO)cc2)nc1,0.329

row,SMILES,composite z-score
1,CCCC[C@@H]1C[C@H]1[C@@H](NC(=O)c1ccccc1)c1ccccc1C(F)(F)F,0.0165
2,CN1C(=O)C2C=CC(C(O)c3ccc(N(C)C)cc3)N(Nc3ccc([N+](=O)[O-])cc3[N+](=O)[O-])C2C1=O (stereo unspecified),0.887
3,O=C1C2C=CC(C(O)C#Cc3ccccc3)N(Nc3ccccc3)C2C(=O)N1c1ccccc1 (stereo unspecified),-0.102
4,Cc1ccc(S[C@]2(C(=O)NCCN3CCOCC3)CC(=O)N(C3Cc4ccccc4C3)[C@@H]2c2ccc(CO)cc2I)cc1,-0.303
5,O=C1O[C@@H](c2ccccc2)[C@@H](c2ccccc2)N2[C@@H](c3ccc(O)cc3)[C@]3(C(=O)Nc4ccccc43)[C@@H](C(=O)N3CCN(c4ncccn4)CC3)[C@H]12,-0.0898
6,C=CC[C@]1(C(=O)NCC(O)CO)N=C(c2ccc(OCCCO)cc2)O[C@H]1c1ccccc1 (stereo partly specified),-0.159
7,CC[C@@H]1C=C(C(=O)O)[C@H](c2ccccc2)N1S(=O)(=O)c1ccc([N+](=O)[O-])cc1,0.0734
8,CN1CCC(CCCO)=CC1C1CC1 (stereo unspecified),0.59
9,C=CC[C@]1(C(=O)N2CCCCC2)N=C(c2ccc(OCCCO)cc2)O[C@H]1c1ccccc1N=[N+]=[N-],0.975
10,COc1cccc([C@@H]2[C@@H](C)CC[C@H]3C(=O)N4[C@H](c5cccc(OC)c5)[C@@H](C)CC[C@H]4C(=O)N23)c1,0.614
11,COCCOC(=O)N1C(=O)[C@@]2(c3cc(C#CC4=CCCCC4)ccc31)[C@H](c1ccc(O)cc1)N1[C@H](c3ccccc3)[C@H](c3ccccc3)OC(=O)[C@H]1[C@@H]2C(=O)N1CCCCCCC1,0.603
12,C=CCC(OC(C)=O)[C@@H]1[C@@H](N(Cc2cccc3ccccc23)C(=O)c2ccc(C)cc2)c2cc(OCCCO)ccc2N1C(=O)c1ccc(-c2ccccc2)cc1 (stereo partly specified),-0.162
13,C=CCN1C(=O)[C@]2(O[C@H](CCn3cc(CCO)nn3)[C@@H]([Si](C)(C)c3ccc(OC)cc3)[C@@H]2C)c2cc(NC(=O)c3ccc(OC)cc3)ccc21,0.515
14,CC(=O)NCCCC[C@@H]1NC(=O)[C@@H]2C[C@H](C(=O)NCCCCCCN(C)C)[C@H](c3ccc(O)cc3)N2C1=O,1.25
15,CO[C@@H]1COC(=O)[C@H](COCc2ccccc2)NC(=O)CC=C[C@@H](C)[C@H](OC)COC(=O)[C@H](COCc2ccccc2)NC(=O)CC=C[C@H]1C,0.168
16,COCCOC(=O)N1C(=O)[C@@]2(c3ccccc31)[C@H](C(=O)N1CCc3cc(OC)c(OC)cc3C1)[C@H]1C(=O)O[C@H](c3ccccc3)[C@H](c3ccccc3)N1[C@@H]2c1ccccc1OCCO,0.626
17,C=C(CCCC)/C(=C/C[C@@H](OC(=O)c1ccncc1)c1cccc(OCCO)c1)c1cc(C(=O)OC)ccc1OC,0.74
18,C#CCCCON=C1C[C@@H](O)[C@@H](O)[C@@H]2[C@@H]3C(=O)N(Cc4ccc5c(c4)OCO5)C(=O)[C@@H]3CC[C@@H]12,0.42
